Structures are written as SMILES.

In the experiment the test system is Vero E6 infected with SARS-CoV-2. Nature of the experiment: morphology score (similarity to uninfected cells); higher = more like uninfected cells. The settings on record: 24 h.
With `CCOc1cn(-c2ccc(F)cc2C)nc1C(=O)Nc1ccc(Oc2ccnc3cc(OC)c(OC)cc23)c(F)c1` (10 µM), the morphology score came to 0.685. For the compound `CC1(C)S[C@@H]2[C@H](NC(=O)[C@H](N)c3ccc(O)cc3)C(=O)N2[C@H]1C(=O)O` [amoxicillin] (10 µM), the morphology score is -0.146. `O=C(O)CNC(=O)c1ccccc1` [hippuric-acid] (10 µM): the morphology score is -0.0766. The value for `Cl/C(=C\n1cncn1)c1ccc(Cl)cc1Cl` [loreclezole] (10 µM) was 0.0913; that for `C=C(c1ccccc1OCc1cccc(Cl)c1)n1ccnc1` [croconazole] (10 µM) was 0.0614. The value for `COc1cc2c(cc1OC)-c1c/c(=N\c3c(C)cc(C)cc3C)n(C)c(=O)n1CC2` [trequinsin] (10 µM) was 0.541.

With `CCS(=O)(=O)N1CCN(c2ccc(Nc3ncc(C(N)=O)c(NC4CC4)n3)cc2)CC1` (10 µM), the morphology score was 0.439. The value for `Cc1ccc(-c2ccc(F)cc2COc2ccc(CCC(=O)O)cc2)cc1` (10 µM) was -0.174; that for `CCc1nc2c(C)nc(C)cc2n1-c1ccc(CCNC(=O)NS(=O)(=O)c2ccc(C)cc2)cc1` [grapiprant] (10 µM) was 0.243; that for `O=C1NCCc2[nH]c(-c3ccncc3)cc21` (0.833333 µM) was 0.0617. The value for `COc1ccc2nc3[nH]nc(C)c3c(NCCOCCO)c2c1` (10 µM) was -0.00598; that for `COC[C@H](C)Oc1cc(O[C@@H](C)Cc2ccccc2)cc(C(=O)Nc2ccc(C(=O)O)cn2)c1` (10 µM) was -0.163; that for `O=C1Nc2ccc(Cl)c3c2C1(CCCCN1CC=C(c2ccc(Cl)cc2)CC1)CCC3` (stereo not given) (0.833333 µM) was 0.0484.

As to `Cc1ncc([N+](=O)[O-])n1CC(O)CCl` (stereo not given) [ornidazole] (10 µM), the morphology score came to 0.0809. As to `CC(C)(C)NCC(O)c1ccc(O)c(CO)c1` (stereo not given) [albuterol] (10 µM), the morphology score turned out to be 0.108. The compound `CCCCCCCCCCCCCCCC(=O)C(F)(F)F` (10 µM) had a morphology score of 0.158.

In the case of `Nc1nc(=O)n([C@H]2C[C@H](O)[C@@H](CO)O2)cc1Cl` [cytochlor] (10 µM), the morphology score is 0.156. The figure for `CC[C@@H](C(=O)[C@@H](C)[C@@H](O)[C@H](C)[C@@H]1O[C@@H]([C@@H](CC)C(=O)O)CC[C@@H]1C)[C@H]1O[C@]2(C=C[C@@H](O)[C@]3(CC[C@@](C)([C@H]4CC[C@](O)(CC)[C@H](C)O4)O3)O2)[C@H](C)C[C@@H]1C` [Salinomycin (Procoxacin)] (10 µM) is -0.00386. The value for `C/C(=C\CNc1ncnc2[nH]cnc12)CO` [zeatin] (10 µM) was -0.0215. The figure for `CC(=O)Nc1c(I)c(C(=O)O)c(I)c(N(C)C(C)=O)c1I` [metrizoic-acid] (10 µM) is 0.0802. In turn, `Clc1ccc(CSC(Cn2ccnc2)c2ccc(Cl)cc2Cl)cc1` (stereo not given) [sulconazole] (10 µM) had a morphology score of -0.0348. `C1=N/C2=N/c3ccc(OCCN4CCCC4)c(c3)COC/C=C/COCc3cccc(c3)C(=C1)N2` [pacritinib] (0.833333 µM) returned a morphology score of 0.286. The value for `COc1cc(C[C@H]2C(=O)OC[C@@H]2Cc2ccc(OC)c(OC)c2)ccc1O` [arctigenin] (10 µM) was 0.0564; that for `CO[C@@H]1[C@@H](OC(N)=O)[C@@H](O)[C@H](Oc2ccc3c(O)c(NC(=O)c4ccc(O)c(CC=C(C)C)c4)c(=O)oc3c2C)OC1(C)C` [novobiocin] (10 µM) was 0.165. The figure for `COC(=O)C1=C(C)NC(C)=C(C(=O)OCCCN2CCC(c3ccccc3)(c3ccccc3)CC2)[C@@H]1c1cccc([N+](=O)[O-])c1` [dexniguldipine] (0.833333 µM) is 0.134. In turn, `COc1cccc(C2(O)CCCCC2CN(C)C)c1` (stereo not given) (10 µM) yielded a morphology score of 0.17. The value for `COc1ccc(-c2ccc3c(N4CCOCC4)nc(N4C[C@@H](C)O[C@@H](C)C4)nc3n2)cc1CO` (0.833333 µM) was 0.12; that for `N=C1CCCN1Cc1[nH]c(=O)[nH]c(=O)c1Cl` [tipiracil] (10 µM) was -0.0802; that for `CC[C@@]1(O)C(=O)OCc2c1cc1n(c2=O)Cc2cc3c(CN(C)C)c(O)ccc3nc2-1` [topotecan] (10 µM) was 0.0619. The figure for `CC(C)NCC(O)c1cc(O)cc(O)c1` (stereo not given) [metaproterenol] (10 µM) is 0.132.

With `NCCCC[C@H](N[C@@H](CCc1ccccc1)C(=O)O)C(=O)N1CCC[C@H]1C(=O)O` [lisinopril] (10 µM), the morphology score was found to be 0.0957. The value for `O[C@H]1CC[C@H](Nc2nc(-c3ccccc3)nc3[nH]ccc23)CC1` (10 µM) was 0.409; that for `CC(CCc1ccc(O)cc1)NCC(O)c1ccc(O)cc1` (stereo not given) [ractopamine] (10 µM) was -0.0659. The value for `CC(=O)N1CCN(CCOc2ccc(C3CCN(C4=Nn5c(nnc5C(F)(F)F)CC4)CC3)cc2)CC1` (0.833333 µM) was 0.0218. The value for `CC(C)(C#N)c1cc(Cn2cncn2)cc(C(C)(C)C#N)c1` [anastrozole] (10 µM) was -0.0389; that for `O=[N+]([O-])C(Br)(CO)CO` [bronopol] (10 µM) was -0.0828. Take `C[C@@H]1O[C@@H](O[C@@H]2[C@@H](O)[C@H](OCCc3ccc(O)c(O)c3)O[C@H](CO)[C@H]2OC(=O)/C=C/c2ccc(O)c(O)c2)[C@H](O)[C@H](O)[C@H]1O` [verbascoside] (10 µM): the morphology score is 0.0986.

`Nc1n[nH]c2nnc(-c3c(-c4ccccc4)nn4ccccc34)cc12` (10 µM): the morphology score amounted to 0.264. The figure for `Cc1cc(C)c(NC(=O)C2CC3CCC2C3)c(C)c1` (stereo not given) (10 µM) is -0.102; for `N[C@@H](CS)C(=O)O` [L-cysteine] (10 µM) it is 0.0349.

These data come from the supplement of paper PMC13380429.
